The source of these data is PubChem BioAssay AID588342 (National Center for Advancing Translational Sciences (NCATS), 2011).

The structures appear in SMILES notation. Screen size: about 360,000 compounds; about 25,000 (6.9%) were called active. A call without a number means that no potency is given here. Inconclusive results (about 9%) are left out. Calls come from the whole dose curve; as a rule, active = well fitted inhibition curve with a large enough effect; inconclusive = small, poorly fitted or top-dose-only effect; inactive = flat fitted curve, though single readings scatter. Only a selection was taken, and actives are over-represented in it overall.
Potency is the fitted concentration of half-maximal effect.

Luciferin 4-monooxygenase (Photinus pyralis), sequence (P08659 whole entry, looked up): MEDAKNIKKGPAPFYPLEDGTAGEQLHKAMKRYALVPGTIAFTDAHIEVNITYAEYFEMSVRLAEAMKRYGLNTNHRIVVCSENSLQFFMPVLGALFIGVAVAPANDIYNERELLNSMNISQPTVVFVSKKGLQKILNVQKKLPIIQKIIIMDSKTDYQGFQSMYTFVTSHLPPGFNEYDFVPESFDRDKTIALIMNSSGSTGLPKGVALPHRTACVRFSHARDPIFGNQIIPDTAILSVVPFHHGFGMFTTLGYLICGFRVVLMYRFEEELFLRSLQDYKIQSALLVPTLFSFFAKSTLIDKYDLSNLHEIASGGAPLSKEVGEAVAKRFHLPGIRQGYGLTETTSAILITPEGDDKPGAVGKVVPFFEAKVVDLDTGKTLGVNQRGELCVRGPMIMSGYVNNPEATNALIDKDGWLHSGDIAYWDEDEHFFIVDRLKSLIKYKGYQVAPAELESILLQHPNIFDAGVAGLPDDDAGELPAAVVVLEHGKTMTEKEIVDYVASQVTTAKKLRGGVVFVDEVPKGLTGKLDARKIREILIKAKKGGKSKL

This assay concerns the target Luciferin 4-monooxygenase (Photinus pyralis) (UniProt P08659). As to the kind of experiment: qHTS profiling assay for firefly luciferase inhibitor/activator using purifed enzyme and Km concentrations of substrates (counterscreen for miR-21 project). Note: nearly all actives have a fitted effect of over 55% in size. Conditions: purified FLuc, luminescence inhibition; series mostly up to 57.5 µM. The procedure, abridged:
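Purified P. pyralis luciferase (10nM final) with 10uM D-luciferin and 10uM ATP (Km levels) in 50mM Tris acetate pH 7.5, 10mM Mg acetate, 0.01% Tween-20, 0.05% BSA; qHTS 6-point titration, ~60 µM downward; luminescence read.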
Background: qHTS replaces the single test concentration by a dilution series.
On to `CCOc1ccc(CCNC(=O)CN(c2ccc(C)cc2)S(=O)(=O)N(C)C)cc1OCC`, for which the Potency entry was “inactive”.
In the case of `CCc1ccc(NC(=O)COC(=O)c2cccs2)cc1` it was 6.75 µM (active); in that of `CN1CCN(CC(=O)Nc2sc3c(c2C#N)CCC(C(C)(C)C)C3)CC1` (configuration not stated), “inactive”; in that of `COc1ccc(-c2c(C)c3ccc(O)c(CN4CCCC4)c3oc2=O)cc1OC`, “inactive”.
With `O=C(N/N=C/c1cc2c(cc1Br)OCO2)C1COc2ccccc2O1` (configuration not stated), the Potency is 13.5 µM (active).
In the case of `CCN(CC)S(=O)(=O)c1ccc(N2CCOCC2)c(NC(=O)C(C)Oc2ccc(F)cc2)c1` (configuration not stated) it was “inactive”; in that of `COc1cc(OC)cc(-c2nc3nc(C)c(CCC(=O)Nc4ccc(C)cc4)c(C)n3n2)c1`, “inactive”; in that of `COc1ccc(CNC(=O)c2ccc(NC(=O)N3CC4CCCN4c4ccccc43)cc2)cc1` (configuration not stated), “inactive”.
On to `Cc1cc(C)nc(Nc2n[nH]c(-c3ccccc3N)n2)n1`, for which the Potency was 0.953 µM (active).
In the case of `Cc1ccccc1C(=O)NCc1nc(-c2ccc(Cl)cc2)no1` it was “inactive”; in that of `CN(c1ccc(O)cc1)c1nc(-c2cccnc2)cs1`, 4.78 µM (active).
As to `CC(C)(C)c1ccc(/C=C2\Oc3c(ccc(O)c3CN3CCN(CCO)CC3)C2=O)cc1`, the Potency result is “inactive”.
In the case of `COC(=O)CC1=NN(c2ccccc2)C(=O)C1` it was “inactive”; in that of `Cc1cc(F)ccc1NC1(c2ccccc2)C(=O)c2ccccc2C1=O`, “inactive”.
Regarding `COc1ccc(CCNC(=O)CCCCn2c(=O)c3ccccc3n(Cc3ccccc3C)c2=O)cc1OC`, the Potency result was “inactive”.
In the case of `O=C(NCc1ccccc1)C(c1ccccc1)N(C(=O)c1csnn1)c1ccc(F)cc1` (configuration not stated), the Potency entry was “inactive”.
Turning to `O=C(CNCCC1=CCCCC1)Nc1ccccc1N1CCCCCC1`, the Potency entry was “inactive”.
Consider `CCN(CC)CCCNC(=O)COc1ccc2oc3c(c2c1)CCCC3`, for which the Potency result was “inactive”.
As for `CC(C)(C)c1ccc(/C=C/C(=O)NC2CCS(=O)(=O)C2)cc1` (configuration not stated), the Potency result is “inactive”.
Consider `COc1ccc(-n2ncc3c(SCC(=O)NNC(C)=O)ncnc32)cc1`, for which the Potency was 16.9 µM (active).
As to `CCc1cc2c(cc3c(=O)n(CC(=O)NCCc4ccc(OC)c(OC)c4)ncn32)s1`, the Potency result is “inactive”.
Turning to `C=CCNC(=O)c1ccc(C)c(Br)c1`, the Potency result is “inactive”.
In the case of `CN(CC(=O)Nc1ccccc1C(F)(F)F)C(=O)Cc1ccccc1F`, the Potency entry is “inactive”.
Turning to `CC(=O)Nc1ccc(NC(=O)CCCNC(=O)c2ccc(Cl)cc2)cc1`, the Potency result is “inactive”.
Regarding `Cc1ccc(CNC(=O)COc2ccc3c(c2)CCC3)cc1`, the Potency entry is “inactive”.
In the case of `COc1ccc2[nH]c(C(=O)N/N=C/c3cc(OC)c(OC)c(OC)c3)cc2c1`, the Potency was 12 µM (active).
For `CC(OC(=O)/C=C/c1ccccc1)C(=O)Nc1ccc(C(N)=O)cc1` (configuration not stated), the Potency entry was “inactive”.
For `COc1ccc(NC(=O)CC2COc3ccccc3O2)c(OC)c1` (configuration not stated), the Potency result is “inactive”.
Turning to `COc1ccccc1NC(=O)/C=C/C(N)=O`, the Potency result was “inactive”.
To `CCCCN=C1C([N+](=O)[O-])=CC=C2C1=NC1(CCCCC1)N2O` belongs “inactive”; to `Cc1ccc(C(=O)OCC(=O)Nc2ccc(Cl)cn2)cc1S(=O)(=O)N1CCOCC1`, “inactive”; to `Cc1cccc(C2=N/C(=C/c3cccs3)C(=O)O2)c1`, 2.69 µM (active).
Take `Cc1ccnc(NC(=O)c2ccoc2C)c1`: the Potency was 16.9 µM (active).
Turning to `COC(=O)CNS(=O)(=O)c1ccc(Cc2ccc(S(=O)(=O)NCC(=O)OC)cc2)cc1`, the Potency was 3.79 µM (active).
`COc1ccc(NC(=O)CN(C)C(=O)Cc2coc3cc(C)c(C)cc23)cc1`: the Potency result is “inactive”.
In the case of `COc1ccc(NC(=O)ON=C2c3ccccc3-c3ccccc32)cc1` it was 21.3 µM (active); in that of `CCOc1ccc2c(c1)cc(CN(C(=O)CC)C1CCCCC1)c1nnnn12`, “inactive”.
As to `COc1ccc(Br)cc1/C=N/NC(=O)c1cccc(S(=O)(=O)N2CCOCC2)c1`, the Potency entry is “inactive”.
In the case of `CCOc1ccc(CNC(=O)c2cc(=O)[nH]c3ccc(S(=O)(=O)N4CCCCC4)cc23)cc1` it was “inactive”; in that of `CCOC(=O)c1c(NC(=O)c2ccc(N3CCOCC3)c([N+](=O)[O-])c2)sc(C)c1C`, “inactive”.
Regarding `O=C(NC1CC(=O)N(c2ccc(F)cc2)C1)c1cccs1` (configuration not stated), the Potency entry is “inactive”.
Take `CCCSc1ncc(Cl)c(C(=O)Nc2c(C(=O)Nc3ccccc3)oc3ccccc23)n1`: the Potency entry is “inactive”.
In the case of `Cc1ccc(-c2noc(CSc3nnc(-c4cccs4)n3C)n2)cc1` it was “inactive”; in that of `CCN1/C(=C/C(=S)Nc2ccccc2)Sc2ccccc21`, 10.7 µM (active).
Turning to `Cc1ccc(S(=O)(=O)N2CCCc3cc(NS(=O)(=O)c4cc(C)ccc4C)ccc32)cc1`, the Potency result was “inactive”.
With `CN(Cc1ccccc1)C(=O)c1cn(C)c2ccc(S(=O)(=O)N(C)C3CCCCC3)cc2c1=O`, the Potency entry is “inactive”.
As to `CC1CCCCC12NC(=O)N(CC(=O)Nc1ccc(S(=O)(=O)Nc3ncccn3)cc1)C2=O` (configuration not stated), the Potency result was “inactive”.
To `O=S(=O)(c1cccs1)N1CCc2ccccc2C1` belongs “inactive”; to `COCCN(C(=O)C(C)C)c1nnc(-c2ccc(C(C)(C)C)cc2)s1`, 15.1 µM (active).
Consider `COc1ccc(-c2[nH]c3c(c2-c2c(-n4cccc4)n(C)c(=O)n(C)c2=O)c(=O)n(C)c(=O)n3C)cc1`, for which the Potency entry is “inactive”.
In the case of `CCOC(=O)C1CCN(c2c(Nc3cc(C)cc(C)c3)c(=O)c2=O)CC1`, the Potency result was “inactive”.
With `COc1ccc(C(=O)CCc2ccccc2O)c(OC)c1`, the Potency is 12 µM (active).
To `CCOc1ccccc1NC(=O)Cn1ncc2ccc([N+](=O)[O-])cc21` belongs “inactive”; to `CCOC(=O)c1oc2ccc(S(=O)(=O)n3nc(-c4ccccc4OC)cc3N)cc2c1C`, “inactive”.
Consider `COc1cc(C(=O)N2CCN(C(=O)COc3cccc(C)c3)CC2)cc(OC)c1OC`, for which the Potency entry is “inactive”.
In the case of `O=C(CSc1nc2nccnc2c(=O)n1CCc1c[nH]c2ccccc12)Nc1ccccc1F`, the Potency entry was “inactive”.
As to `Oc1ccc(-c2cccc(-c3ccc(O)cc3)c2)cc1`, the Potency was 16.9 µM (active).
In the case of `Cc1cccc(C(=O)Nc2nnc(S(=O)(=O)N3CCCCCC3)s2)c1` it was 26.9 µM (active); in that of `COc1ccc(NC(=O)Cn2cc(C(=O)c3ccncc3)c(=O)c3cc(C)ccc32)cc1Cl`, “inactive”.
In the case of `C=CCn1c(=O)c(C(=O)Nc2ncccc2O)c(O)c2ccccc21` it was “inactive”.
As for `CCOc1ccc(CNC(=O)Cn2cc3c(n2)-c2c(oc(C(=O)N4CCCC4)c2C)CC3)cc1`, the Potency entry was “inactive”.
For the compound `CC(C)(C)OC(=O)N1CCC(c2c(C(=O)N3CCN(c4cccc(Cl)c4)CC3)cnn2-c2cccc(Cl)c2)CC1`, the Potency result is “inactive”.
In the case of `CCCn1c(CCNc2nc(-c3ccc(OC)cc3)cs2)nc2ccccc21`, the Potency entry is “inactive”.
As for `COc1ccc(CCNC(=O)COC(=O)C2CC2C)cc1` (configuration not stated), the Potency result is “inactive”.
For `CCOc1ccc(CNCc2c(C(=O)O)c(C)n(Cc3cccc(OC)c3)c2C)cc1OC`, the Potency result is “inactive”.
`O=C(Nc1ccc2c(c1)OCCO2)C1CCCC1`: the Potency was 9.53 µM (active).
In the case of `c1ccc2c(c1)OCCOCCOCCO2` it was “inactive”; in that of `COc1ccc(OC)c(/C=N/NC(=O)CSc2nnc(C)n2-c2ccccc2)c1`, “inactive”; in that of `CC(C)(C)NC(=O)CSC(=Nc1ccccc1F)NC#N`, “inactive”.
Take `COc1ccccc1NC(=O)c1cc(Cl)nnc1Cl`: the Potency result is “inactive”.
Turning to `Cc1nc2sc(C(=O)c3ccccc3)c(N)c2c2c1CCCC2`, the Potency was 10.7 µM (active).
Regarding `Cc1cc(NC(=O)C2CCC(CNS(=O)(=O)c3ccc(Br)s3)CC2)ccc1Br` (configuration not stated), the Potency entry is “inactive”.
Take `C=CCC(Nc1ccccc1)c1cccc(OC)c1OC` (configuration not stated): the Potency entry is “inactive”.
As to `C/C(=N\OC(=O)c1ccccc1)c1c(C)nc2cc(C)ccn12`, the Potency result was “inactive”.
On to `CCc1nnc(NC(=O)Cc2cccs2)s1`, for which the Potency result was “inactive”.
In the case of `COc1ccc(NC(=O)CSc2nc3ncccc3[nH]2)c(OC)c1`, the Potency result was “inactive”.
For the compound `C=CCNC(=O)c1ccc2c3n(nc2c1)-c1ccc(C)cc1CO3`, the Potency was 2.39 µM (active).
`Cc1ccc(/C=N/NC(=O)c2sccc2OCc2ccc(F)cc2)cc1`: the Potency was 1.35 µM (active).
`C=C1CCC(N(O)c2cc(C)on2)C(=C)CCC2C1CC2(C)C` (configuration not stated): the Potency entry is “inactive”.
Take `O=C(CCN1C(=O)c2ccccc2C1=O)C1=NN[C@@H]2C(=O)N(c3ccc(F)cc3)C(=O)[C@H]12`: the Potency entry is “inactive”.
For the compound `CC[n+]1c(C)n(-c2ccccc2)c2ccc(NC(C)=O)cc21`, the Potency entry was “inactive”.
Consider `CC(=O)c1ccc(NC(=O)c2nc(-c3ccc(C)cc3)n3c2CCCCC3)cc1`, for which the Potency result was “inactive”.
Regarding `CN(C(=O)CN1C(=O)S/C(=C\c2ccccc2F)C1=O)C1CCS(=O)(=O)C1` (configuration not stated), the Potency entry was “inactive”.
Take `CNS(=O)(=O)c1cccc(C(=O)OCCCC(=O)c2ccccc2)c1`: the Potency entry is “inactive”.
To `CCCc1cc(C(=O)Nc2ccc(Cl)cn2)cs1` belongs 0.478 µM (active); to `CCCc1nnc(NC(=O)CCC(=O)NC2CC2)s1`, “inactive”; to `Cc1c2cnn(-c3ccccc3)c(=O)c2c(C)n1C(C)C(=O)Nc1ccc(Br)cc1F` (configuration not stated), “inactive”.
As for `S=C(c1ccc(-c2ccccc2)o1)N1CCCCC1`, the Potency was 2.69 µM (active).
`CNS(=O)(=O)c1cccc(C(=O)OCC(=O)N2c3ccccc3NC(=O)C2(C)C)c1`: the Potency entry is “inactive”.
On to `O=C(Cc1c(F)cccc1Cl)Nc1ccc(-n2cnnn2)cc1`, for which the Potency result is “inactive”.
`Cc1ccc(-n2c(SCC(=O)N3c4ccccc4Sc4ccccc43)nnc2-c2ccncc2)cc1`: the Potency entry was “inactive”.
In the case of `CC(=O)c1ccc(N2CCN(C(=O)CCc3ccccc3)CC2)cc1`, the Potency result is “inactive”.
With `Cc1cccc(N(C(=O)Cc2cccs2)C(C(=O)NC2CCCC2)c2ccsc2)c1` (configuration not stated), the Potency entry is “inactive”.
Regarding `O=C1CC(c2nnc(Cc3ccc(Cl)cc3)o2)CN1c1ccccc1` (configuration not stated), the Potency result was “inactive”.
With `Cc1cc(C)n(CCC(=O)N2CCN(S(=O)(=O)c3ccc(C)c(C)c3)CC2)n1`, the Potency entry was “inactive”.
Regarding `O=C(COC(=O)c1ccccc1Br)Nc1nnc(-c2ccccc2)o1`, the Potency entry is “inactive”.
As for `Cc1ccsc1C(=O)NC1CCCCC1C` (configuration not stated), the Potency entry was “inactive”.
Take `COc1cc(C2C(C(=O)c3sc(C)nc3C)=C(O)C(=O)N2CCN(C)C)cc(OC)c1OC` (configuration not stated): the Potency entry was “inactive”.
To `O=C(Nc1cccnc1)c1cccc(S(=O)(=O)N2CCCC2)c1` belongs “inactive”.
In the case of `CCc1ccccc1NC(=O)N1CCC2(CC1)Oc1ccccc1C(=O)N2Cc1ccccc1F` it was “inactive”; in that of `CC(=O)NCCc1nc2cc(NC(=O)c3ccccc3)ccc2n1C`, 16.9 µM (active).
In the case of `COc1ccc(C2CC(=O)Nc3c2c(=O)nc2c(C)cccn32)cc1OC` (configuration not stated) it was “inactive”.
